# High-throughput results deposited in PubChem BioAssay by National Center for Advancing Translational Sciences (NCATS).
# A selection: hits, their analogues and other compounds. The true share with any hit is near 4.7%.
# NTMT1 inh: NTMT1 methyltransferase inhibition. NTMT1 MTase-Glo SAH luminescence, purified enzyme. Potency, µM (highest dose often 114 µM), without a hit: at the top dose activity change, negative = inhibition, usual class: inhibitors. 59,000 tested, 2.5% active;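 further: potency means the concentration at half of the fitted maximal effect; plate controls were DMSO vehicle for no effect and no enzyme for full effect; nearly all actives have a fitted effect of over 65% in size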
# Target sequence (Q9BV86 whole entry, looked up): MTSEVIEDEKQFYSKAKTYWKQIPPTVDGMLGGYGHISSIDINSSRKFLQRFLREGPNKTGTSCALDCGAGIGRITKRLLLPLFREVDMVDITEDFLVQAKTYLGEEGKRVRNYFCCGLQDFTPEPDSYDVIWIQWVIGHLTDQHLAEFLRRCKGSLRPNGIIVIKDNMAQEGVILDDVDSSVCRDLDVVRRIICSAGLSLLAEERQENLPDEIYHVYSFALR
# HTT-AS promoter: HTT-AS promoter activation; Potency, µM (series often up to 57.5 µM), for inactives: at the highest dose activity change, positive = activation, most hits filed as activators; 48,000 tested, 0.24% active; HEK293 HTT-AS promoter firefly luciferase reporter, 24 h; response scale: percent change from vehicle, -100% = no light; AID 1508624; further: potency means the concentration at half of the fitted maximal effect; nearly all actives have a fitted effect of over 55% in size
#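 HEK293 cells carrying firefly luciferase reporters were seeded at 2,500 per well in Opti-MEM and cultured for 24 h. They were then treated with compounds at up to 57.5 uM final for 24 h at 37 degrees C before Dual-Glo luminescence readout.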
# FH mod: Identification of activators of human fumarate hydratase by quantitative high-throughput screening | 54,000 tested, 0.22% active | FH coupled MDH/diaphorase resazurin fluorescence, 15 min | AID 1347055, 2019 | Potency, µM (series often up to 79.9 µM), for inactives: at the top dose activity change, negative = inhibition, actives largely listed as inhibitors; further: potency means the concentration at half of the fitted maximal effect; on the % scale 0 is the no-effect control and ±100 the full control effect; the screen sought activators but most active calls are inhibition curves; nearly all actives have a fitted effect of over 45% in size
# GPR32 ag: activates human resolvin D1 receptor GPR32. O75388. CHO-K1 GPR32 beta-arrestin PathHunter luminescence, 90 min; zero percent set by DMSO-only wells. activation, % at 76.9 µM. 48,000 tested, 2.5% active. AID 1346428;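 active means activation of at least 60% and not above a set upper limit, about 1 call in 100 departs from these limits; inconclusive means activation of 40% to 60%, or above that upper limit; inactive means activation under 40%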; further: 0% is about no effect
# Target sequence (O75388 whole entry, looked up): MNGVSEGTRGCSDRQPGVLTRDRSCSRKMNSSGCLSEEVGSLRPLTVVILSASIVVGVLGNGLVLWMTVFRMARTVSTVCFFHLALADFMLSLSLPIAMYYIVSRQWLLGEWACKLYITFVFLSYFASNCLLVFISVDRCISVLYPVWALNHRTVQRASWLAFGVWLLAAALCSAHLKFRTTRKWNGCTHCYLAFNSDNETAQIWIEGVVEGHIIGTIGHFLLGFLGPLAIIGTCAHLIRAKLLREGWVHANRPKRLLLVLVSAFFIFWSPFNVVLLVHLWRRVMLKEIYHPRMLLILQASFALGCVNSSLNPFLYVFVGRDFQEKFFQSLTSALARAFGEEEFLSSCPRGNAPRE
#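 Step 1: seed CHO-K1 GPR32 beta-arrestin cells, 2,500/well, overnight at 37 °C. Step 2: add compounds, 90 min at 37 °C. Step 3: detection reagent, 1 h ambient, then luminescence.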
# HTT prom inh: HTT promoter inhibition | HEK293 HTT promoter firefly luciferase reporter, 24 h | 48,000 tested, 0.93% active | Potency, µM (doses to about 57.5 µM), inactives show at the top dose activity change, negative = inhibition, most hits filed as inhibitors; further: potency means the concentration at half of the fitted maximal effect; nearly all actives have a fitted effect of over 50% in size
#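 HEK293 Fluc reporter, 2,500 cells/well, 24 h pre-culture; cpds up to 57.5 uM final, 24 h 37 degrees C; Dual-Glo, 10 min RT; normalized vehicle = 0%, zero RLU = -100%.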
# Active calls of the source: *; ? = inconclusive; · = not tested or not shown; ! = not active in a repeat; [ ] = remark or other dose. Unless noted, the call rests on the fitted dose curve; in most records, active means well fitted curve in the direction sought with a large enough effect; inconclusive means small, poorly fitted or top-dose-only effect, or another doubt; inactive means no such curve, though single readings can be large; an effect the other way counts as inactive or inconclusive.
SMILES,NTMT1 inh,HTT-AS promoter,FH mod,GPR32 ag,HTT prom inh
O=C(Nc1ccc(N2CCN(c3ccc(F)cc3)CC2)c(C(=O)O)c1)c1cccs1,89.1µM*,18.3%,-11.5%,1.7,-4.9%
COc1cc(NC(=O)c2cc(-c3cccc(OC)c3)n[nH]2)cc(OC)c1,-15.8%,?,?,81.5*,2.4%
Cc1oc2c(c1C(=O)Nc1ccc(OC(F)(F)F)cc1)C1=NCCN1C=N2,-1.6%,-10.0%,-4.7%,-14.6,-5.5%
CN1CCC(CNc2ccc3ncc(-c4cccc(OC(F)(F)F)c4)n3n2)CC1,15.8µM*,-29.6%,?,·,?
CCOC(=O)c1[nH]c(C)c(CCC(=O)N2CCN(c3cc(C)ccc3C)CC2)c1C,-2.9%,-39.3%,-0.8%,-15.8,?
COc1cc(F)c(S(=O)(=O)N2CCCN(S(=O)(=O)c3cccc(N)c3)CC2)c(F)c1,-1.5%,·,·,·,·
Cc1ccc(CNC(=O)C(=O)NCC(c2ccc3c(c2)OCO3)N2CCOCC2)cc1 (centres undefined),16.7%,-15.1%,-4.3%,-17.7,-10.8%
COc1ccc(NC(=O)c2cc3c(s2)-c2c(C)cccc2OC3)c(OC)c1,7.8%,-10.2%,-25.8%,-24.5,-6.1%
CCOC(=O)C1CCCN(C(=O)c2cc3c(=O)n(C)c4ccccc4c3s2)C1 (centres undefined),5.1%,-39.6%,?,103.3*,?
COc1ccc(-c2nc(C)c(CCNC(=O)c3c(F)cccc3F)s2)cc1,5.1%,9.5%,-4.2%,80.3*,-8.8%
Cc1cccc(-n2ncc3c(Nc4ccc(C)c(Cl)c4)ncnc32)c1,?,23.6%,?,73.7*,11.9%
CC(C)(N)C(=O)Nc1ccc(Cl)cc1C(=O)c1ccc[nH]1,-2.3%,·,·,·,·
CC1OC(OC2C(OC(=O)[C@]34CCC(C)(C)C[C@H]3C3=CCC5[C@@]6(C)CC[C@H](OC7OC(C(=O)O)C(O)C(O)C7O)C(C)(C)C6CC[C@@]5(C)[C@]3(C)CC4O)OC(CO)C2O)C(O)C(O)C1OC1OCC(O)C(O)C1O (some centres undefined),9.3%[12.6 µM],·,3.4%[20.6 µM],·,·
Cc1ccc(NC(=O)c2c(C)oc3ncn(CC(C)C)c(=O)c23)nc1,-0.5%,-18.8%,2.0%,-12.3,-2.9%
Cc1ccc(S(=O)(=O)c2nnn3c2nc(N2CCCC2)c2sccc23)cc1,?,-5.7%,14.5%,-2.5,-3.9%
COc1cc(OC)cc(C(=O)Nc2ccc3nc4c(c(Nc5ccc(OC)c(OC)c5)c3c2)CCCC4)c1,-27.1%,-62.5%,-19.1%,85.5*,?
Cc1ccc(S(=O)(=O)Nc2cccnc2C(=O)Nc2nc(-c3ccccc3)cs2)cc1,23.3%,·,·,·,·
Cc1cc(C)n2ncc(C(=O)Nc3ccccc3Sc3ccccc3)c2n1,-2.7%,·,·,·,·
Clc1cccc(N2CCN(c3ncnc4c3nc3n4CCCCC3)CC2)c1,-3.0%,-61.3%,-13.5%,32.4,10µM*
O=C(CSc1nc(=O)n(CCN2CCOCC2)c2c1CCC2)Nc1cccc(Cl)c1,-3.9%,-14.7%,-8.5%,-11.4,?
Cc1cc(C)c(S(=O)(=O)NCCc2sc(-c3cccnc3)nc2C)c(C)c1,-3.5%,-19.8%,0.1%,68.7*,-25.9%
Cc1ccc(Cl)cc1NC(=O)c1cnc(N2CCCCC2)c2ccccc12,89.1µM*,-20.9%,-18.6%,-11.5,-4.9%
COc1cc(NC(=O)c2ccc(-c3ccc(Cl)cc3)o2)cc(OC)c1,23.0%,-5.8%,-2.7%[53.3 µM],·,?
COCCNc1nc(C)nc2c1nc(-c1ccccc1)n2CCCN1CCCCC1C (centres undefined),-3.1%,·,·,·,·
CSc1ccc(CCNC(=O)c2cc(C)nc3c2c(C)nn3-c2ccccc2)cc1,6.4%,-17.7%,-1.3%,-14.3,-8.4%
SMILES,NTMT1 inh,HTT-AS promoter,FH mod,GPR32 ag,HTT prom inh
Fc1ccc(N2CCN(c3ncnc4c3nc3n4CCCCC3)CC2)cc1,3.3%,-43.5%,4.3%,22.5,2.82µM*
CC(C)(C)c1ccc(-c2nc(SCC(=O)Nc3ccc(Cl)cc3)[nH]c(=O)c2C#N)cc1,20µM*,-10.2%,?,2.5,-15.4%
CCCc1ccc(C2Sc3ccccc3NC3=C2C(=O)c2ccccc23)cc1 (centres undefined),2.9%,-53.5%,?,-61.3,31.6µM*
CCN1CCN(c2nc3c(S(=O)(=O)c4ccc(C)cc4)nnn3c3ccsc23)CC1,79.4µM*,-17.9%,3.5%,-5.6,-11.6%
Cc1ccc(Cc2nc3ccccc3nc2SCC(=O)NCCc2ccccc2)cc1,-2.6%,-14.6%,0.3%,-1.1,-8.3%
COc1ccc(CNC(=O)c2cnc(N3CCCC3)nc2C)cc1,10.2%,-9.7%,0.1%,-2.3,-19.3%
CCOC(=O)c1c(C)[nH]c(C)c1S(=O)(=O)NCC(=O)NCc1cccc(Br)c1,?,-8.7%,-12.0%,-11.3,-21.7%
c1cc(NC2CCNCC2)nc(-c2cnc3ccccn23)c1,44.7µM*,·,?,·,·
CCC(C(=O)Nc1c(C)cc(C)cc1C)n1c(=O)c(-c2ccccc2NC(C)=O)nc2ccccc21 (centres undefined),89.1µM*,-7.4%,-7.9%,-0.5,-9.5%
CCOC(=O)c1c(C)[nH]c(C)c1S(=O)(=O)N(C)CC(=O)NCc1cccc(Br)c1,-20.4%,-16.2%,-2.3%,100.7*,-40.8%
Cc1noc(C)c1-c1ccc2ncnc(NCc3ccccc3C(F)(F)F)c2c1,8.2%,·,·,·,·
CCN(CC)CCNC(=O)c1c(C)[nH]c(/C=C2\C(=O)Nc3ccc(F)cc32)c1C,35.5µM*,-24.4%,12.6µM*!,-4.9,?
CCOc1ccc(CC(=O)NCCc2sc(-c3cccc(F)c3)nc2C)cc1,-14.7%,-38.3%,-3.7%,68.9*,?
Cc1ccc(NC(=O)c2c(NC(=O)c3ccccc3)sc3c2CCC3)cc1,-1.3%,10.3%,-3.9%,-4.6,20.4%
N=c1n(CCN2CCCCC2)c2ccccc2n1CC(O)COc1ccccc1 (centres undefined),1.1%,-50.4%,-24.9%,65.4*,?
CCc1nc(SC)ncc1C(=O)N1CCN(c2cc(C)ccc2C)CC1,89.1µM*,-35.9%,-7.6%,17.5,-21.7%
Cc1ccc(NC(=O)CSc2ccc(-c3cccs3)nn2)cc1Cl,10.7%,-14.5%,-0.1%,-5.0,-7.0%
CN1CCN(C2=Nc3ccccc3Oc3ccc(Cl)cc32)CC1,-2.9%[57.5 µM],-18.0%,-4.8%[53.3 µM],-29.4,-6.3%
O=C1CCSc2ccc(S(=O)(=O)Nc3ccc(Cl)c(C(F)(F)F)c3)cc2N1,7.3%,-16.3%,-33.7%,70.9*,-17.5%
Cc1ccc(C)c(N2CCN(C(=O)C3CCN(c4nc(-c5ccc(C(C)C)cc5)no4)CC3)CC2)c1,-1.2%,-93.2%,-14.2%,-17.7,0.112µM*
O=C1OC2(c3ccccc31)c1cc(I)c(O)c(I)c1Oc1c2cc(I)c(O)c1I,1µM*,-24.9%,?,-63.6,-6.8%
CCOc1ccc(NC2SC(=O)N(Cc3ccccc3)C2=O)cc1 (centres undefined),2.2%,-5.9%,39.8µM*[activator],-43.7,1.4%
